The record followed here is the supplement of paper PMC7411640.

Structures can show the parent of a compound that is named as a salt.

This test deals with MDA-MB-468. Put plainly: phospho-S6 immunofluorescence (DAPI-normalised), per-plate z-score; higher = higher phospho-S6 signal (less pathway suppression). To be noted: co-treatment: vehicle; 24 h. The protocol:
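GPCR-targeted compound library (MedChemExpress HY-L006) tested on MDA-MB-468 PTEN-null TNBC cells in 384-well plates at 0.1, 1 or 10 uM, combined with vehicle, GDC0941 450 nM or lapatinib 1 uM, for 24 h. Phospho-S6 (S240/244) immunofluorescence normalised to DAPI and expressed as a per-plate z-score; values are the mean of biological triplicates.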
`OCCN1CCN(CCCN2c3ccccc3Sc3ccc(Cl)cc32)CC1` [Perphenazine] (compound 10 µM): the “phospho-S6 immunofluorescence (z-score)” value was 0.82.
For `C[C@@H]1C[C@H]2[C@@H]3CCC4=CC(=O)C=C[C@]4(C)[C@@]3(Cl)[C@@H](O)C[C@]2(C)[C@@]1(OC(=O)c1ccco1)C(=O)CCl` [Mometasone furoate] (compound 10 µM), the “phospho-S6 immunofluorescence (z-score)” value was -1.92.
As to `CN1CCC(=C2c3ccccc3C=Cc3ccccc32)CC1` [Cyproheptadine (hydrochloride)] (compound 10 µM), the “phospho-S6 immunofluorescence (z-score)” value was 0.16.
Under `O=C1NCCN1CCN1CCC(c2cn(-c3ccc(F)cc3)c3ccc(Cl)cc23)CC1` [Sertindole] (compound 10 µM) stands -4.35; under `CN1CCc2cc(Cl)c(O)cc2[C@@H](c2ccccc2)C1` (compound 10 µM), 0.1.
Under `Cc1c(-c2ccccc2)oc2c(C(=O)OCCN3CCCCC3)cccc2c1=O` [Flavoxate (hydrochloride)] (compound 10 µM) stands 0.07; under `O=C1Cc2cc(CCN3CCN(c4nsc5ccccc45)CC3)c(Cl)cc2N1` [Ziprasidone (hydrochloride monohydrate)] (compound 10 µM), -5.97.
Under `CN1CCN(C(=O)c2cc3cc(Cl)ccc3[nH]2)CC1` (compound 10 µM) stands 0.18.
Consider `CC(C)=CCC[C@](C)(O)[C@H]1CC[C@]2(C)[C@@H]1[C@H](O)C[C@@H]1[C@@]3(C)CC[C@H](O)C(C)(C)[C@@H]3[C@@H](O)C[C@]12C` [(20S)-Protopanaxatriol] (compound 10 µM), for which the “phospho-S6 immunofluorescence (z-score)” value is -0.03.
In the case of `CC1CCN(CC[C@H]2CCCN2S(=O)(=O)c2cccc(O)c2)CC1` (compound 10 µM), the “phospho-S6 immunofluorescence (z-score)” value is 0.48.
Consider `CCCN(CCc1cccs1)C1CCc2c(O)cccc2C1` (racemic) [rac-Rotigotine (Hydrochloride)] (compound 10 µM), for which the “phospho-S6 immunofluorescence (z-score)” value was -0.11.
Under `Cc1ccc(F)cc1C(=O)Nc1ccc(C(=O)N2Cc3cccn3Cc3ccccc32)c(Cl)c1` [Lixivaptan] (compound 10 µM) stands 0.62.
The result for `CN(C)CCSSCCNC(=O)C1CCN(C(=O)CSc2ccc(Cl)cc2)CC1` [6H05 (trifluoroacetate)] (compound 10 µM) reads -0.23.
As for `Nc1ccc(/C=C/c2cccc(C(=O)O)n2)cc1` (compound 10 µM), the “phospho-S6 immunofluorescence (z-score)” value worked out at 1.07.
As for `Cc1nc2n(c(=O)c1CCN1CCC(c3noc4cc(F)ccc34)CC1)CCCC2O` (configuration not stated) [Paliperidone] (compound 10 µM), the “phospho-S6 immunofluorescence (z-score)” value is 0.5.
For the molecule `OC(CCN1CCCCC1)(c1ccccc1)C1CC2C=CC1C2` (configuration not stated) [Biperiden (Hydrochloride)] (compound 10 µM), the “phospho-S6 immunofluorescence (z-score)” value is -1.56.
The result for `COc1cc2nc(N(C)CCCNC(=O)C3CCCO3)nc(N)c2cc1OC` (configuration not stated) [Alfuzosin] (compound 10 µM) reads -0.19; that for `CC(=O)OCC(=O)[C@@]12OC(C)(C)O[C@@H]1C[C@H]1[C@@H]3C[C@H](F)C4=CC(=O)C=C[C@]4(C)[C@@]3(F)[C@@H](O)C[C@@]12C` [Fluocinonide] (compound 10 µM), 0.62.
The result for `CC1(C)O[C@@H]2C[C@H]3[C@@H]4CCC5=CC(=O)C=C[C@]5(C)[C@H]4[C@@H](O)C[C@]3(C)[C@]2(C(=O)CO)O1` [Desonide] (compound 10 µM) reads 1.16; that for `NC(=O)c1ccc[n+]([O-])c1` [Nicotinamide N-oxide] (compound 10 µM), -0.26.
Under `Cc1c(Cc2ccc3ccccc3n2)c2cc(F)ccc2n1CC(=O)O` (compound 10 µM) stands 0.58; under `Nc1ncnc2c1ncn2C1CCCO1` (configuration not stated) (compound 10 µM), -0.21; under `COC(=O)[C@H]1[C@H]2C[C@H]3c4[nH]c5ccccc5c4CCN3C[C@H]2CC[C@@H]1O` [Rauwolscine (hydrochloride)] (compound 10 µM), -0.22.
As to `CCCCCCCCOc1ccccc1C(=O)Nc1ccc(C(=O)OCC[N+](C)(CC)CC)cc1` [Otilonium (bromide)] (compound 10 µM), the “phospho-S6 immunofluorescence (z-score)” value turned out to be 0.94.
The result for `CN(C)CCOC(C)(c1ccccc1)c1ccccn1` (configuration not stated) [Doxylamine (succinate)] (compound 10 µM) reads 0.58; that for `Cc1noc(-c2ccc(-c3ccc(CC(=O)O)cc3)cc2)c1NC(=O)OC(C)c1ccccc1Cl` (configuration not stated) (compound 10 µM), 0.02; that for `CC(=O)N[C@H](Cc1ccc2ccccc2c1)C(=O)N[C@H](Cc1ccc(Cl)cc1)C(=O)N[C@H](Cc1cccnc1)C(=O)N[C@@H](CO)C(=O)N(C)[C@@H](Cc1ccc(O)cc1)C(=O)N[C@H](CC(N)=O)C(=O)N[C@@H](CC(C)C)C(=O)N[C@@H](CCCCNC(C)C)C(=O)N1CCC[C@H]1C(=O)N[C@H](C)C(N)=O` [Abarelix] (compound 10 µM), -0.38.
